Screening data as filed in PubChem BioAssay.
Most compounds without a hit are left out; they make up all but 7.8% or so of the library.
VACV Venus inh = qHTS for Stage-Specific Inhibitors of Vaccinia Orthopoxvirus: Venus Reporter Primary qHTS; Vaccinia virus Venus reporter expression, fluorescence; Potency, µM (highest dose often 36.5 µM), inactives show at the highest dose activity change, negative = inhibition, most hits filed as inhibitors; 330,000 compounds, 0.46% hits; AID 720580, 2013; calls by dose curve; tested in A549 cells; note: potency is the fitted concentration of half-maximal effect; nearly all actives have a fitted effect of over 30% in size
Vaccinia mCherry = qHTS for Stage-Specific Inhibitors of Vaccinia Orthopoxvirus: mCherry Reporter Primary qHTS. Vaccinia virus mCherry reporter infection, fluorescence. Potency, µM (top dose mostly 36.5 µM), inactives show at the top dose activity change, negative = inhibition, usual class: inhibitors. 310,000 compounds, 0.63% hits; calls by dose curve; tested in A549 cells; note: potency is the fitted concentration of half-maximal effect; nearly all actives have a fitted effect of over 35% in size
LASV entry inh = qHTS for Inhibitors of binding or entry into cells for Lassa Virus | Potency, µM (series often up to 37.9 µM), inactives show at the highest dose activity change, negative = inhibition, usual class: inhibitors | Lassa virus pseudotype entry inhibition, cell reporter | 300,000 compounds, 1.2% hits; calls by dose curve; tested in HEK293 cells; note: potency is the fitted concentration of half-maximal effect; nearly all actives have a fitted effect of over 50% in size
HCV inhibitor = qHTS Assay for Inhibitors of Hepatitis C Virus (HCV). Huh7.5.1 HCVcc-Cre infection, luciferase reporter, 44 h. Potency, µM (series often up to 41.8 µM), for inactives: at the top dose activity change, negative = inhibition, usual class: inhibitors. 340,000 compounds, 3.4% hits. AID 651820, 2012; active = well fitted inhibition curve with a large enough effect; inconclusive = small, poorly fitted or top-dose-only effect, or another doubt; inactive = no such curve, though single readings can be large or run the other way; note: potency is the fitted concentration of half-maximal effect
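A cell-based infection assay in which seeded cells (1,000 per well) receive test compound after 4 h, are inoculated with HCVcc-Cre at approximately 0.5 moi, and are incubated 44 h before luminescence detection.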
Marburg entry inh = qHTS for inhibitors of binding or entry into cells for Marburg Virus; Marburg virus pseudotyped entry inhibition, cell reporter; Potency, µM (series often up to 37.8 µM), inactives show top-dose activity change, negative = inhibition, usual class: inhibitors; 300,000 compounds, 1.8% hits; AID 540276, 2011; calls by dose curve; tested in HEK293 cells; note: potency is the fitted concentration of half-maximal effect
HCMV antiviral = qHTS Assay for inhibitors of the human cytomegalovirus (HCMV); HFF cells, HCMV-luciferase reporter, 72 h; stronger effect = lower value; activity change, negative = inhibition, % at 57.5 µM; 410,000 compounds, 4.5% hits; AID 1259415, 2018; in the data active = activity change below about -60%; inconclusive = no clear call, values can overlap the other calls; inactive = above about -39%
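Screen run at 2 compound doses on HFFs infected with reporter HCMV, MOI 1 PFU/cell. Luciferase activity from cell lysates at 72 h post infection gave inhibition relative to buffer-only and Salinomycin wells.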
The depositor's hits bear a star; i = inactive; ? = inconclusive; . = not tested or not shown; [ ] = remark or other dose. % is set by controls: 0 for no effect and ±100 for the full control effect.

SMILES | VACV Venus inh | Vaccinia mCherry | LASV entry inh | HCV inhibitor | Marburg entry inh | HCMV antiviral
CC(C)c1ccc(C(=O)NC2=NCCS2)cc1 | -8.3% | i | 16.4µM* | 11.1% | 7.31µM* | 67.8
O=C(NCc1ccco1)c1ccc(N2CCCCC2)c([N+](=O)[O-])c1 | -12.6% | i | 20.6µM* | ? | 16.2% | -14.2
C=C(C)CNC(=S)N/N=C(\C)c1ccc(OC)cc1 | -22.6% | ? | ? | ? | ? | -69.9*
CN1CCOc2cc(S(=O)(=O)N3CCN(c4nc(-c5cccs5)nc5ccccc45)CC3)ccc21 | -18.5% | i | . | . | . | .
CCOC(=O)C1=C[C@@H](C(C)(C)C)N(S(=O)(=O)c2ccc(C)cc2)[C@H]1c1ccc(OC)cc1 | -2.1% | 11.4% | . | . | . | -64.1*
Cc1ccc(C(=O)OCC(=O)c2cc(C)n(CC3CCCO3)c2C)cc1 (stereo not given) | -15.0% | i | -10.1% | ? | ? | 10.0
Cc1nnc(N/N=C/c2c(Cl)cccc2Cl)n1N | -15.5% | -21.6% | 1.0% | ? | ? | -16.6
Cc1cccc(C(=O)N/N=C/c2coc3ccccc3c2=O)c1 | . | . | . | 11.7% | . | 17.5
Cc1csc(NC(=O)CSc2ncc(-c3ccccc3)[nH]2)n1 | -2.5% | i | 3.4% | 13.9% | -3.0% | -98.4*
Cc1ccc(-c2nn(-c3ccc(F)cc3)c3c2cnc2cc(F)c(F)cc23)cc1 | -2.1% | 7.9% | -5.4%[46.1 µM] | . | 4.2%[46.1 µM] | -2.8
Cc1ccc2oc(=O)c3cc(C(=O)N(Cc4ccccc4)C(C)C)sc3c2c1 | 2.2% | -12.0% | ? | . | -0.9%[46.1 µM] | -105.3*
COc1ccc(-n2cc(C(=O)Oc3cc(C)cc(C)c3)c3ccccc3c2=O)cc1 | -15.2% | -21.7% | -2.2%[46.1 µM] | . | . | 16.4
CCc1ccccc1N(CC)C(=O)Cn1nc(Cc2ccncc2)c2ccccc2c1=O | -13.8% | -16.0% | -6.1%[46.1 µM] | . | ? | -71.7*
O=C(Cc1c[nH]c2ccccc12)Nc1nnc(C2CC2)s1 | 20.0% | ? | 3.55µM* | -0.6% | ? | -79.7*
COc1ccc(Cn2c(SCc3ccc(C)cc3)nc3cc(OC)c(OC)cc3c2=N)cc1Cl | -16.8% | -18.0% | 10µM* | ? | 2.82µM* | -99.5*
CC(=O)OCCNc1nc(-c2ccccc2)nc2ccccc12 | . | . | 5.3% | 10µM* | -12.3% | 4.8
CCN1CC(CNCc2cn(-c3ccc(OC)cc3)nc2-c2ccccc2Cl)CC1=O (stereo not given) | -18.7% | -27.8% | 2.4% | -23.5% | ? | 19.5
CCn1c(=O)cc(OCC(=O)NCc2ccccc2Cl)c2ccccc21 | -4.3% | -0.2% | 20.1%[46.1 µM] | . | 7.8%[46.1 µM] | -8.8
CCOC(=O)c1c(C)oc2nc(C)nc(NCCc3ccc(C)cc3)c12 | -14.7% | i | 15.1%[46.1 µM] | . | . | 4.5
CCCn1c2ccccc2c2nnc(SCC(=O)Nc3ncccn3)nc21 | 11.2µM* | . | -1.9% | -13.4% | ? | 13.4
CCCCC(=O)Nc1sc2c(c1-c1nc3ccccc3s1)CCN(C(C)=O)C2 | . | . | . | ? | -5.1% | .
Cc1cccc(NC(=O)c2c(C)cc(C)nc2SCC(=O)c2ccccc2)c1 | -16.6% | i | 5.9%[46.1 µM] | . | ? | 6.4
CN(C)CCCNc1ccc(-c2cc(Nc3cccc(Cl)c3)ncn2)cn1 | ? | -13.5% | . | ? | . | -37.5
CC1CCCCN1CCNC(=O)c1ccc2c(=O)n(Cc3ccc(Cl)cc3)c(=S)[nH]c2c1 (stereo not given) | ? | -14.4% | ? | 2.24µM* | ? | -27.3
CSc1nc(-c2ccccc2)c(C#N)c(=O)[nH]1 | -2.2% | -12.5% | . | 4.8% | . | -23.6
CC(C)(O)CCc1c(-c2ccc(O)cc2O)oc2c3c(cc(O)c2c1=O)OC(C)(C)C=C3 | -9.6% | -27.3% | . | 12.6µM* | . | -10.7
Cc1ccccc1C(=O)N(Cc1sccc1C)C1CCS(=O)(=O)C1 (stereo not given) | -15.6% | -13.6% | 18.8%[46.1 µM] | . | -12.1%[46.1 µM] | 5.4
